The text below walks through data of PubChem BioAssay (Tox21).

SMILES strings stand for the structures. Records with an inconclusive call do not appear. Active and inactive are the calls of the source. Unless noted, calls follow the shape of the dose curve; as a rule, active = well fitted curve in the direction sought with a large enough effect in the repeat runs; inconclusive = weak or mixed curves; inactive = no such curve, though single readings can be large; an effect the other way counts as inactive or inconclusive.

A short description of test [1]: qHTS assay to identify small molecule antagonists of the sonic hedgehog signaling (Shh) pathway (AID 1259369; calls by dose curve; also: nearly all actives have a fitted effect of over 45% in size; also: potency is read from the fitted curve at half-maximal effect). The method, boiled down:
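Inhibition of Shh signalling is measured as reduced Gli1-response-element firefly luciferase output in an NIH/3T3-derived stable reporter clone stimulated with conditioned medium for 24hr.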

Test [2] addresses Estrogen receptor beta (Homo sapiens) (UniProt Q92731). In words: qHTS assay to identify small molecule antagonists of the estrogen receptor beta (ER-beta) signaling pathway (AID 1259378; active = well fitted inhibition curve with a large enough effect in the signal ratio in the repeat runs, not every such curve was filed as active; the % refers to the signal ratio; also: potency is read from the fitted curve at half-maximal effect). Summed up: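 ER-beta-UAS-bla HEK293T (GripTite) cells in 2% charcoal-stripped FBS medium were preincubated 6 hr at 37C, dosed with compound, then stimulated with 1 nM E2 (final) for 16 hr; beta-lactamase reporter read by B/G FRET fluorescence after 2 hr substrate loading.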
In general terms: In qHTS, concentration-response curves come from the screen itself.

A short description of test [3]: qHTS assay to identify small molecule agonists of the androgen receptor (AR) signaling pathway in the presence of an antagonist - cell viability counter screen (AID 1259379).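 Also: MDA-kb2 human breast cancer cells carrying an MMTV luciferase reporter; series mostly up to about 92 µM; nearly all actives have a fitted effect of over 25% in size.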 The method, boiled down:
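Fluorescence from CellTiter-Fluor, added after 15 hr and read 1 hr later, gave cell viability. Cells were MDA-kb2 exposed to compounds (15 concentrations) in the presence of 3.0uM nilutamide at 37C, 0% CO2.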

The nature of test [4]: qHTS assay to identify small molecule agonists of the estrogen receptor beta (ER-beta) signaling pathway - cell viability counter screen (AID 1259380). Also: nearly all actives have a fitted effect of over 30% in size. Also: potency is read from the fitted curve at half-maximal effect. Summed up:
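Same-well viability counter screen. Cells: ER-beta-UAS-bla HEK293T, plated 6 hr before compound, in 2% charcoal-stripped FBS. Compound exposure 16 hr, 37C; viability by CellTiter-Glo luminescence after 30 min at room temperature.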

A short description of test [5]: qHTS assay to identify small molecule antagonists of the estrogen receptor beta (ER-beta) signaling pathway - cell viability counter screen (AID 1259382). Also: nearly all actives have a fitted effect of over 55% in size. Also: potency is read from the fitted curve at half-maximal effect. Summed up:
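Following a 6 hr plating period, HEK293T cells carrying a UAS-driven beta-lactamase reporter under ER-beta control received compounds and 1nM E2 (final). After 16 hr at 37C and 2 hr substrate loading, CellTiter-Glo luminescence indicated viability.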

The target of test [6] is Estrogen receptor (Homo sapiens) (UniProt P03372). In words: qHTS assay to identify small molecule agonists of the estrogen receptor alpha (ER-alpha) signaling pathway in the presence of an antagonist (AID 1259383; calls by dose curve; also: top concentration of the series differs between compounds; nearly all actives have a fitted effect of over 15% in size). The method, boiled down: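 Cells are hormone-deprived for 5 days (charcoal-stripped FBS, no phenol red), plated for 24hr, spiked with 10.0nM ICI-182,780, then dosed at 15 concentrations. After 22hr at 37C, ONE-Glo luminescence reports ERE-luciferase activity.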
Sequence of Estrogen receptor (Homo sapiens) (P03372 whole entry, looked up): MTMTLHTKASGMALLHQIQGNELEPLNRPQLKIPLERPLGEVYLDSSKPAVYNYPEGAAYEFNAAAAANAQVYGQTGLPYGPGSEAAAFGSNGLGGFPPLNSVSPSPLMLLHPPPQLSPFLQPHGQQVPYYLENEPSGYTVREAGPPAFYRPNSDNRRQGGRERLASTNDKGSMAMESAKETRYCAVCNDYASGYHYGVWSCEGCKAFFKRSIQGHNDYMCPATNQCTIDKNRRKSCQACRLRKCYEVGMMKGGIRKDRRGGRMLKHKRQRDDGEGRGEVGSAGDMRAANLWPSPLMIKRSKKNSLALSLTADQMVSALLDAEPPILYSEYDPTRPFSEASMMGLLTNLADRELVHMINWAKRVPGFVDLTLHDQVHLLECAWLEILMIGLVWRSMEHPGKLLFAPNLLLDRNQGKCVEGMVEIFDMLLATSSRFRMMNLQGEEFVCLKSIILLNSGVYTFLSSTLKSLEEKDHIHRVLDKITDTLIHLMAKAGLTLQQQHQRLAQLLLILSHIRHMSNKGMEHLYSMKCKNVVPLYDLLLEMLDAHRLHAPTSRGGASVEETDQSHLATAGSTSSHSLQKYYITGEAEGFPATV

Test [7] can be described thus: qHTS assay to identify small molecule agonists of the estrogen receptor alpha (ER-alpha) signaling pathway in the presence of an antagonist - cell viability counter screen (AID 1259386).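 Also: series mostly up to about 92 µM; cells exposed to compounds for 22 h at 37 °C before the viability read; nearly all actives have a fitted effect of over 30% in size.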 The method, boiled down: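 Cells are starved of estrogens for 5 days in charcoal-stripped serum, seeded for 24hr and co-treated with ICI-182,780 (10.0nM final) and test compounds. After 22hr at 37C, viability is read as CellTiter-Fluor fluorescence.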

Test [8] can be described thus: qHTS assay to identify small molecule antagonists of the progesterone receptor (PR) signaling pathway - cell viability counter screen (AID 1346798). Also: nearly all actives have a fitted effect of over 50% in size. Also: potency is read from the fitted curve at half-maximal effect. Summed up:
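Following a 4 hr attachment, PR-UAS-bla HEK293T cells in charcoal-stripped FBS medium were exposed to compounds with R5020 for 16 hr; CellTiter-Glo was added and luminescence read after 30 min at room temperature.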

Test [9] in a line: qHTS assay to identify small molecule agonists of the progesterone receptor (PR) signaling pathway - cell viability counter screen (AID 1346799; calls by dose curve; also: nearly all actives have a fitted effect of over 45% in size; also: potency is read from the fitted curve at half-maximal effect). The method, boiled down:
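Here, 3,000 PR-UAS-bla HEK293T cells per well were treated with compounds for 16 hr after a 6 hr preincubation at 37C and 5% CO2; cell viability is the CellTiter-Glo luminescence signal.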

A short description of test [10]: qHTS assay to identify small molecule antagonists of the TGF-beta/Smad signaling pathway - cell viability counter screen (AID 1346824). Also: nearly all actives have a fitted effect of over 50% in size. Summed up: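 SBE-bla HEK 293T cells were plated overnight at 37 C, then given compounds in DMSO plus TGF-beta1 (added as 0.25 ng/mL solution) for 5 hr. After the bla read, CellTiter-Glo was added to the same wells and luminescence read after 30 min at room temperature.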

A short description of test [11]: qHTS assay to identify small molecule agonists of the TGF-beta/Smad signaling pathway - cell viability counter screen (AID 1346829). Also: top concentration of the series differs between compounds; nearly all actives have a fitted effect of over 45% in size. The method, boiled down:
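Compound-treated SBE-bla HEK 293T cells (5 hr, 37 C) were assessed for viability with CellTiter-Glo in parallel with the reporter read.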

Test [12] can be described thus: qHTS assay to identify small molecule agonists of the TGF-beta/Smad signaling pathway (AID 1346859; active = well fitted activation curve with a large enough effect in the signal ratio in the repeat runs, not every such curve was filed as active; the % refers to the signal ratio; also: series mostly up to about 77 µM). Summed up:
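Each well held 4,000 SBE-bla HEK 293T cells incubated overnight before compound addition; 5 hr later the cleavable FRET substrate went on for 2 hr at room temperature, and fluorescence was read at two emissions.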

Test [13] addresses Thyrotropin-releasing hormone receptor (Homo sapiens) (UniProt P34981). Nature of the test: qHTS assay to identify small molecule agonists of the thyrotropin-releasing hormone receptor (TRHR) signaling pathway (AID 1346891; calls by dose curve; also: series mostly up to about 58 µM). The method, boiled down: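 Screening of agonists relied on calcium signalling in HEK293 cells expressing human TRHR: dye loading 2 h at 37 °C preceded compound addition and a 3-min fluorescence time course.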

The target in test [14] is Androgen receptor (Homo sapiens) (UniProt P10275). Nature of the test: qHTS assay to identify small molecule agonists of the androgen receptor (AR) signaling pathway in the presence of an antagonist (AID 1259381; calls by dose curve; also: nearly all actives have a fitted effect of over 15% in size). Summed up: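 Cells are MDA-kb2 (human breast carcinoma, MMTV-luc, AR/GR responsive). Nilutamide is present at 3.0uM final throughout; compounds are added at 15 concentrations and incubated 16hr at 37C before ONE-Glo luminescence detection.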
Sequence of Androgen receptor (Homo sapiens) (P10275 whole entry, looked up): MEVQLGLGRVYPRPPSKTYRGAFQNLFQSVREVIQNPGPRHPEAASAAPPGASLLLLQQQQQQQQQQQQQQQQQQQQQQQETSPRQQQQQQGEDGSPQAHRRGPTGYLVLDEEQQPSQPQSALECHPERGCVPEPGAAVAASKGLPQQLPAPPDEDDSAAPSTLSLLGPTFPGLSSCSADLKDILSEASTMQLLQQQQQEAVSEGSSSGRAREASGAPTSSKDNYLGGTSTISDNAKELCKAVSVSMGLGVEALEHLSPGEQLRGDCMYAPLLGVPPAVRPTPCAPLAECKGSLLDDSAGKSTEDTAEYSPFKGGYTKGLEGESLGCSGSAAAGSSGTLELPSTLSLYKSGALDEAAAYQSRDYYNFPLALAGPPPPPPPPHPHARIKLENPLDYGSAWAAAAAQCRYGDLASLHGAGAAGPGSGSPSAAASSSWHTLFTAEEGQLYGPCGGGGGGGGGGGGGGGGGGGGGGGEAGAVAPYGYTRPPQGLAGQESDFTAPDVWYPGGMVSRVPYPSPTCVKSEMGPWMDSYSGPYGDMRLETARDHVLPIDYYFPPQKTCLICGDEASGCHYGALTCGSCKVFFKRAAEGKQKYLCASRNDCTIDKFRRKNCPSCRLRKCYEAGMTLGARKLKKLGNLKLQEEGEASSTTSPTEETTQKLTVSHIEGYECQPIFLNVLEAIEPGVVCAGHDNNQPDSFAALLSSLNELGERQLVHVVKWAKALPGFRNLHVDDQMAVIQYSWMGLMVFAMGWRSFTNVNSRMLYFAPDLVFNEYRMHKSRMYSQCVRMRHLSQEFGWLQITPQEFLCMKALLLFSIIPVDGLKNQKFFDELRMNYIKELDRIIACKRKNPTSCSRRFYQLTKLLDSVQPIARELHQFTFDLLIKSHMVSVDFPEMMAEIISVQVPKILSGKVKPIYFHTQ

The nature of test [15]: qHTS assay to identify small molecule agonists or antagonists of the thyroid stimulating hormone receptor (TSHR) signaling pathway - wild type cell line counter screen (AID 1259384; calls by dose curve). The method, boiled down: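 Wild-type HEK293 cells were plated 18 h at 37 C/5% CO2, pin-dosed with compound plus Ro20-1724 medium, held 30 min at room temperature, then given cAMP-d2 and anti-cAMP-cryptate; fluorescence was read after 1 h. Fifteen concentrations, triplicate.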

The target in test [16] is Progesterone receptor (Homo sapiens) (UniProt P06401). In words: qHTS assay to identify small molecule agonists of the progesterone receptor (PR) signaling pathway (AID 1346784; calls by dose curve; also: nearly all actives have a fitted effect of over 30% in size; also: potency is read from the fitted curve at half-maximal effect). The method, boiled down: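 Compounds were tested for PR agonism in HEK 293T cells bearing a beta-lactamase gene under UAS control. Treatment lasted 16 hr at 37C; signal came from fluorescence of a FRET substrate.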
Sequence of Progesterone receptor (Homo sapiens) (P06401 whole entry, looked up): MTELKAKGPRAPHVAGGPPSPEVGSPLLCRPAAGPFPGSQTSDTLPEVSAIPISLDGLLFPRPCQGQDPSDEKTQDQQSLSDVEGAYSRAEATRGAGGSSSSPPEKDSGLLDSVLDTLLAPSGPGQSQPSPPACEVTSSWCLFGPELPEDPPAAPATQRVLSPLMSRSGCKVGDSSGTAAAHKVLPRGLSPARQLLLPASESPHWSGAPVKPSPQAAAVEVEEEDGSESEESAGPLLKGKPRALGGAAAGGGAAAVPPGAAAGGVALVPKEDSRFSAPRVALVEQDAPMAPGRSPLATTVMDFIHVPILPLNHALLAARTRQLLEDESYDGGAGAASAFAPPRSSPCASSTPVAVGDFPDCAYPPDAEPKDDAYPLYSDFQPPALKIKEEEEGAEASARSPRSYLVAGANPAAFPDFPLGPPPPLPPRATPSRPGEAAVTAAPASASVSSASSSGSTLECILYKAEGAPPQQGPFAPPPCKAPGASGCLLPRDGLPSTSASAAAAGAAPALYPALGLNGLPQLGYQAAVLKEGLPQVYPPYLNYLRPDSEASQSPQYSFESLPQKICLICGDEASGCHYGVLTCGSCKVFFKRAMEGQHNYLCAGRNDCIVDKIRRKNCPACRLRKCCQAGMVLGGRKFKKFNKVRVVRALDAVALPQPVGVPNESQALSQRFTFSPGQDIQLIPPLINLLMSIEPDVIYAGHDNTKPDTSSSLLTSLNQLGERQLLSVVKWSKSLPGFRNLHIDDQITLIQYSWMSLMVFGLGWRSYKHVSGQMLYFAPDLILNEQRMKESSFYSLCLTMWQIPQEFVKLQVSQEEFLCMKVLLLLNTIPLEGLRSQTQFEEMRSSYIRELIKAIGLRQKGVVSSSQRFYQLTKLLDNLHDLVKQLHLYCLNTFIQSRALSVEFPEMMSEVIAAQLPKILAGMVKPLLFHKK

The target is the same in test [17]. Nature of the test: qHTS assay to identify small molecule antagonists of the progesterone receptor (PR) signaling pathway (AID 1346795; active = well fitted inhibition curve with a large enough effect in the signal ratio in the repeat runs, not every such curve was filed as active; the % refers to the signal ratio; also: potency is read from the fitted curve at half-maximal effect). Summed up: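 In HEK293T cells bearing the PR-UAS-bla reporter, compound effects on promegestone-driven (1 nM) beta-lactamase expression are assessed after 16 hr using a fluorescent FRET substrate incubated 2 hr at room temperature.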

Test [18] deals with Thyrotropin-releasing hormone receptor (Homo sapiens) (UniProt P34981). Nature of the test: qHTS assay to identify small molecule antagonists of the thyrotropin-releasing hormone receptor (TRHR) signaling pathway (AID 1346877; active = well fitted inhibition curve with a large enough effect in the repeat runs, not every such curve was filed as active; also: series mostly up to about 51 µM). The method, boiled down: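 Cells (TRHR-HEK293) are plated and kept 18 h at 37 °C/5% CO2. A calcium-sensitive dye is added for 2 h, compound follows for 5 min at room temperature, and TRH is then given at 1 nM final.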
Sequence of Thyrotropin-releasing hormone receptor (Homo sapiens) (P34981 whole entry, looked up): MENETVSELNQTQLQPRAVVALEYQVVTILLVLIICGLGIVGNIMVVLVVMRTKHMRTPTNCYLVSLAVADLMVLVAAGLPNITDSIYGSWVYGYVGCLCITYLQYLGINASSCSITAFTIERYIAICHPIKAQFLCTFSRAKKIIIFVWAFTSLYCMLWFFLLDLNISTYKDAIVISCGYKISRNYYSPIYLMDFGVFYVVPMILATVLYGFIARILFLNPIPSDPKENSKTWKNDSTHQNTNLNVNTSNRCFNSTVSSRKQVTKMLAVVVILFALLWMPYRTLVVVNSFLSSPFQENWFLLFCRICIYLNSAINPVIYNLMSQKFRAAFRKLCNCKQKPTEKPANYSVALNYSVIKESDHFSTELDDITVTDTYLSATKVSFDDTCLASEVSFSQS

The target of test [19] is Thyrotropin receptor (Homo sapiens) (UniProt P16473). In words: qHTS assay to identify small molecule antagonists of the thyroid stimulating hormone receptor (TSHR) signaling pathway (AID 1259385; calls by dose curve; also: nearly all actives have a fitted effect of over 20% in size; also: potency is read from the fitted curve at half-maximal effect). The method, boiled down:
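TSHR-HEK293 cells were plated and held 18 h at 37C/5% CO2, then given compound plus Ro20-1724 and stimulated with TSH at 1.5 ng/mL final. After 30 min at room temperature, cAMP was detected with cAMP-d2/anti-cAMP-cryptate (1 h) by fluorescence.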

The target in test [20] is Estrogen receptor beta (Homo sapiens) (UniProt Q92731). Nature of the test: qHTS assay to identify small molecule agonists of the estrogen receptor beta (ER-beta) signaling pathway (AID 1259377; active = well fitted activation curve with a large enough effect in the signal ratio in the repeat runs, not every such curve was filed as active; the % refers to the signal ratio). The method, boiled down: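 Read-out: beta-lactamase FRET fluorescence. Cell line: ER-beta-UAS-bla HEK293T in 2% charcoal-stripped FBS. Exposure: 16 hr at 37C. Substrate step: 2 h at room temperature.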
Sequence of Estrogen receptor beta (Homo sapiens) (Q92731 whole entry, looked up): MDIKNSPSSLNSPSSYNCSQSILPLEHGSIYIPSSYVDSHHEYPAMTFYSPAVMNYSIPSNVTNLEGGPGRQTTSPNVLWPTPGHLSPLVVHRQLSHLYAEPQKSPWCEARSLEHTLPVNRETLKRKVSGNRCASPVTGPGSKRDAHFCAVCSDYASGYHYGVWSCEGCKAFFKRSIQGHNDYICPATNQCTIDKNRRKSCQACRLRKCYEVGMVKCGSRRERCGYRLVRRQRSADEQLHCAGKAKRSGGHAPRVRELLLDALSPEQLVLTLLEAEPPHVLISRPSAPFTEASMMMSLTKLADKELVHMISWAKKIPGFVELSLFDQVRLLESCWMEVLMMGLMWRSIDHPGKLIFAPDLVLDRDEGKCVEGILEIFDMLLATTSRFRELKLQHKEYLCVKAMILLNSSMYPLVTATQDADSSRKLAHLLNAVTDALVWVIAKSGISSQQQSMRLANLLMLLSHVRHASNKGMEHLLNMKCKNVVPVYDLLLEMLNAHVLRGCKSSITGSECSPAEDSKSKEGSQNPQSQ

Sequence of Thyrotropin receptor (Homo sapiens) (P16473 whole entry, looked up): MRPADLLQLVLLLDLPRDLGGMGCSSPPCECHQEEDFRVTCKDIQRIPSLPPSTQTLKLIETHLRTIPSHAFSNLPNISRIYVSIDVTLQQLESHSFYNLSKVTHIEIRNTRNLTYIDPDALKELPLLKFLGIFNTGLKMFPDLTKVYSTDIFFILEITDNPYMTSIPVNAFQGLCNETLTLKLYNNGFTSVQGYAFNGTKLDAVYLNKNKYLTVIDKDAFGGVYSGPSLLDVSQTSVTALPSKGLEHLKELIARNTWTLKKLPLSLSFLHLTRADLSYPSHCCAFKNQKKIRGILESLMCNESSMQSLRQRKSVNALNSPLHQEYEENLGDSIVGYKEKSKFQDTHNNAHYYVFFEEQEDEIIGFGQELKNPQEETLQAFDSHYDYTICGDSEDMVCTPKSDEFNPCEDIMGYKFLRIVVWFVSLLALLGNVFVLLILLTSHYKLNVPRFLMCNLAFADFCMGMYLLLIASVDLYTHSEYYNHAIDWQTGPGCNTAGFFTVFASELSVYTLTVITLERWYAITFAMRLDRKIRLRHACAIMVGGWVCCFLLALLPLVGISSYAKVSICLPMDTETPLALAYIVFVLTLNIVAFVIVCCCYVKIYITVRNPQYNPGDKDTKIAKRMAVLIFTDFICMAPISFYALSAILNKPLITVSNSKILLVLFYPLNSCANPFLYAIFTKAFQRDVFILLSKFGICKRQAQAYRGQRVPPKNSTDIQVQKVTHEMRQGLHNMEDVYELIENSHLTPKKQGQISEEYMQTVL

Take `CC1(C)[C@H](C(=O)O)N2C(=O)C[C@H]2S1(=O)=O`: the Potency entry in [1], in test [3], in test [4], in test [5], in test [6] and in test [7] was “inactive” in each case. In addition, the Potency result in [8], in [9], in test [10], in [11], in [12] and in test [13] was “inactive” each time. Besides, the Potency in test [2] is 11.9 µM (active).

In the case of `C[C@H]1c2cccc(O)c2C(O)=C2C(=O)[C@]3(O)C(O)=C(C(N)=O)C(=O)[C@@H](N(C)C)[C@@H]3[C@@H](O)[C@@H]21`, the Potency result in [1], in test [3], in [4], in test [14], in [5] and in [6] was “inactive” each time. The Potency entry in test [7], in test [8], in test [9], in test [10], in test [11] and in [13] was “inactive” each time.

In the case of `NCCNCCO`, the Potency result in [1], in test [2], in test [3], in test [4], in test [5] and in [6] was “inactive” in each case. For the same compound, the Potency entry in test [7], in test [16], in test [17], in test [8], in test [9] and in test [10] was “inactive” each time. Further, the Potency entry in test [11], in test [12] and in [13] was “inactive” in each case. Besides, the result in [15] was inactive.

`CCOC(=O)c1ccc(I)cc1`: the Potency entry in test [1], in [3], in test [4], in test [5], in test [6] and in test [7] was “inactive” in each case. The Potency entry in test [17], in test [8], in test [10], in [11], in test [12] and in [13] was “inactive” in each case. Moreover, the call in test [15] and in test [18] was inactive. In addition, the Potency in test [16] was 5.5 µM (active).

As for `O=C(O)c1ccc(OCCCOc2ccc(C(=O)O)cc2)cc1`, the Potency entry in [1], in test [2], in test [3], in [4], in test [5] and in [19] was “inactive” throughout. For the same compound, the Potency result in [7], in test [16], in test [17], in [8], in [9] and in test [10] was “inactive” in each case. For the same compound, the Potency entry in test [11], in test [12] and in test [13] was “inactive” throughout. Also, the result in [15] and in test [18] was inactive.

As to `N#CCCN(CCO)CCO`, the Potency result in test [1], in test [3], in [4], in [5], in test [6] and in test [19] was “inactive” in each case. In addition, the Potency result in test [7], in [16], in test [8], in [9], in [10] and in test [11] was “inactive” each time. Also, the Potency result in [13] is “inactive”. Further, in test [15], the outcome was inactive.

On to `O=C1c2ccccc2C(=O)C1c1nc2ccccc2c(Br)c1O`, for which the Potency result in test [1], in test [2], in test [4], in [5], in [7] and in test [16] was “inactive” throughout. Also, the Potency entry in test [17], in [8], in [9], in test [10] and in [13] was “inactive” each time. Besides, the result in [15] and in test [18] was inactive.

In the case of `c1csc(SSc2cccs2)c1`, the Potency was 13.7 µM (active) in test [1]; 13.7 µM (active) in test [4]; 8.63 µM (active) in test [17]; 9.69 µM (active) in test [8]; 9.69 µM (active) in test [9]. Moreover, the Potency result in test [20], in test [7], in test [16], in test [10], in test [11] and in test [12] was “inactive” throughout. Moreover, in test [15], the compound was called inactive.

For the compound `CN1CCCC(CC2c3ccccc3Sc3ccccc32)C1` (stereo not given), the Potency in test [1] was 6.68 µM (active); in test [2] it was 13.3 µM (active); in [4], 18.8 µM (active); in test [5], 11.9 µM (active); in test [19], 29.8 µM (active); in test [8], 18.8 µM (active). In addition, in test [9], the Potency was 18.8 µM (active). Further, the Potency result in test [6], in test [7], in [16], in test [10], in [11] and in [12] was “inactive” each time. The Potency result in test [13] is “inactive”. The compound was called inactive in [15] and in [18].

With `CCOc1ccccc1O[C@H](c1ccccc1)[C@H]1CNCCO1`, the Potency entry in test [1], in test [3], in test [4], in [5], in [6] and in [19] was “inactive” in each case. Besides, the Potency result in test [7], in [17], in test [8], in test [10], in [11] and in [12] was “inactive” in each case. The call in [15] was inactive.

Consider `CNC(=O)c1cnn(-c2nc(N)c3ncn([C@@H]4O[C@H](CO)[C@@H](O)[C@H]4O)c3n2)c1`, for which the Potency result in [1], in [3], in test [4], in [5], in test [6] and in [7] was “inactive” each time. For the same compound, the Potency entry in [16], in test [17], in [9], in test [10], in test [11] and in [12] was “inactive” in each case. In addition, the Potency result in [13] was “inactive”. Further, in [15], the compound was called inactive.
